Measurements taken from PubChem BioAssay (NCATS).
Results filed as inconclusive are left out. Calls of active or inactive are those of the source. Calls follow the shape of the dose curve; as a rule, active = well fitted curve in the direction sought with a large enough effect; inconclusive = small, poorly fitted or top-dose-only effect, or another doubt; inactive = no such curve, though single readings can be large; an effect the other way counts as inactive or inconclusive. Where a SMILES comes first, the peptide text is derived from it. The star is where a group is joined. βNA = c1ccc2cc(N*)ccc2c1; Cbz = O=C(OCc1ccccc1)*

Columns and labels:
CRL-7250 = normal cell line; experiment: Cytotoxic Profiling of Annotated Libraries Using Quantitative High-Throughput Screening (AID 1296008); settings: Five cell lines viability, CellTiter-Glo ATP luminescence, 48-72 h; max response: hits give low values; also: nearly all actives have a fitted effect of over 60% in size; as to max response: % is scaled to controls: 0 for no effect and ±100 for the full control effect
Method in brief: (§1)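 Cytotoxicity was measured as CellTiter-Glo ATP luminescence, read after 10 min at room temperature. Compound treatment of the cells lasted 48 or 72 hr at 37 degrees Celsius in a qHTS format.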

HEK293 = experiment: as above; settings: Five cell lines viability, CellTiter-Glo ATP luminescence, 48-72 h; max response: hits give low values
Method in brief: as §1

HaCat [1] = experiment: as above; settings: Five cell lines viability, CellTiter-Glo ATP luminescence, 48-72 h; max response: hits give low values
Method in brief: as §1

KB-3-1 = experiment: as above; settings: Five cell lines viability, CellTiter-Glo ATP luminescence, 48-72 h; max response: hits give low values
Method in brief: as §1

NIH3T3 [2] = experiment: as above; settings: Five cell lines viability, CellTiter-Glo ATP luminescence, 48-72 h; max response: hits give low values
Method in brief: as §1

HACAT [3] = experiment: qHTS assay to identify novel small-molecules to repurpose for Merkel cell carcinoma treatment (AID 1296009); settings: MCC and control cell lines, CellTiter-Glo viability, 72 h; at 44.8 µM (top of the series) unless noted; also: nearly all actives have a fitted effect of over 60% in size
Method in brief: (§2)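 After compound transfer in DMSO, plates were kept 72 hr at 37 degree celsius. Luminescent ATP signal from CellTiter-Glo served as viability measure, normalized against DMSO and no-cell controls.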

NIH3T3 [4] = experiment: as above; settings: MCC and control cell lines, CellTiter-Glo viability, 72 h; at 44.8 µM (top of the series) unless noted
Method in brief: as §2

C33A = experiment: Primary qHTS to identify gynecologic anti-cancer compounds using libraries of approved drugs and bioactive compounds (AID 1345084); settings: Gynecologic cancer cell panel viability, ATPlite luminescence, 48 h; series mostly up to 57.5 µM; also: % is scaled to controls: 0 for no effect and ±100 for the full control effect; nearly all actives have a fitted effect of over 55% in size
Method in brief: (§3)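 Measured: luminescence after ATPlite addition (15 min, RT). Exposure: 48 h, 37 C, 5% CO2.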

CAOV3 = experiment: as above; settings: Gynecologic cancer cell panel viability, ATPlite luminescence, 48 h; series mostly up to 57.5 µM
Method in brief: as §3

CASKI = experiment: as above; settings: Gynecologic cancer cell panel viability, ATPlite luminescence, 48 h; series mostly up to 57.5 µM
Method in brief: as §3

Es-2 = experiment: as above; settings: Gynecologic cancer cell panel viability, ATPlite luminescence, 48 h; series mostly up to 57.5 µM
Method in brief: as §3

HeLa = experiment: as above; settings: Gynecologic cancer cell panel viability, ATPlite luminescence, 48 h; series mostly up to 57.5 µM
Method in brief: as §3

Hek293T = experiment: as above; settings: Gynecologic cancer cell panel viability, ATPlite luminescence, 48 h, control line for the selectivity index; series mostly up to 57.5 µM
Method in brief: as §3

JEG-3 = experiment: as above; settings: Gynecologic cancer cell panel viability, ATPlite luminescence, 48 h; series mostly up to 57.5 µM
Method in brief: as §3

CC(=O)OCC1OC(O[C@H]2CC[C@@]3(C)C(CC[C@]4(C)C3CC=C3[C@@H]5CC(C)(C)CC[C@]5(C(=O)O)CC[C@]34C)[C@]2(C)CO)C(O)C(O)C1OC1OC(C)C(O)C(OC2OCC(O)C(O)C2O)C1O (stereo partly drawn)
inactive: outcome (CRL-7250) | max response (HEK293) -5.43% | outcome (HaCat [1]) | outcome (KB-3-1) | outcome (NIH3T3 [2]) | outcome (HACAT [3]) inactive [at 9.27 µM] | outcome (NIH3T3 [4]) inactive [at 9.27 µM] | activity change, negative = cytotoxicity (C33A) -0.849% [at 11.6 µM] | activity change, negative = cytotoxicity (CAOV3) 3.79% [at 11.6 µM] | activity change, negative = cytotoxicity (CASKI) 14.3% [at 11.6 µM] | activity change, negative = cytotoxicity (Es-2) 2.8% [at 11.6 µM] | activity change, negative = cytotoxicity (HeLa) 8.24% [at 11.6 µM] | activity change, negative = cytotoxicity (Hek293T) 6.88% [at 11.6 µM] | activity change, negative = cytotoxicity (JEG-3) 4.64% [at 11.6 µM]

O=C(OCC1=C[C@@H](O)[C@@H]2C=CO[C@@H](O[C@@H]3O[C@H](CO)[C@@H](O)[C@H](O)[C@H]3O)[C@H]12)c1ccc(O)cc1
inactive: max response (CRL-7250) -4.11% | max response (HEK293) 1.2% | outcome (HaCat [1]) | max response (KB-3-1) 1.69% | outcome (NIH3T3 [2]) | outcome (HACAT [3]) inactive [at 17.4 µM] | outcome (NIH3T3 [4]) inactive [at 17.4 µM] | Potency (C33A) | Potency (CAOV3) | outcome (CASKI) | Potency (Es-2) | Potency (HeLa) | Potency (Hek293T) | Potency (JEG-3)

C[C@@]12CC3(S(=O)(=O)O)OC(O1)[C@]1(COC(=O)c4ccccc4)[C@H]3C[C@]21O[C@@H]1O[C@H](CO)[C@@H](O)[C@H](O)[C@H]1O
inactive: max response (CRL-7250) 2.31% | max response (HEK293) 2.36% | outcome (HaCat [1]) | outcome (KB-3-1) | outcome (NIH3T3 [2]) | outcome (HACAT [3]) inactive [at 17.4 µM] | outcome (NIH3T3 [4]) inactive [at 17.4 µM] | Potency (C33A) | Potency (CAOV3) | outcome (CASKI) | Potency (Es-2) | Potency (HeLa) | Potency (Hek293T) | Potency (JEG-3)

C=C(COC(=O)CC(C)C)C1Cc2cc(C(C)=O)ccc2O1 (stereo not drawn)
inactive: outcome (CRL-7250) | max response (HEK293) -2.29% | outcome (HaCat [1]) | max response (KB-3-1) 4.45% | outcome (NIH3T3 [2]) | outcome (HACAT [3]) | outcome (NIH3T3 [4]) | Potency (C33A) | Potency (CAOV3) | outcome (CASKI) | Potency (Es-2) | Potency (HeLa) | Potency (Hek293T) | Potency (JEG-3)

CC1=CC(=O)CC(C)(C)[C@@]1(O)/C=C/C(C)O[C@@H]1O[C@H](CO)[C@@H](O)[C@H](O)[C@H]1O (stereo partly drawn)
inactive: max response (CRL-7250) -4.8% | max response (HEK293) -13.1% | outcome (HaCat [1]) | outcome (KB-3-1) | outcome (NIH3T3 [2]) | outcome (HACAT [3]) inactive [at 17.4 µM] | outcome (NIH3T3 [4]) inactive [at 17.4 µM] | Potency (C33A) | Potency (CAOV3) | outcome (CASKI) | Potency (Es-2) | Potency (HeLa) | Potency (Hek293T) | Potency (JEG-3)

CC1(C)CC[C@]2(C(=O)O[C@@H]3O[C@H](CO)[C@@H](O)[C@H](O)[C@H]3O)CC[C@]3(C)C(=CCC4[C@@]5(C)C[C@H](O)[C@H](O[C@@H]6O[C@H](C(=O)O)[C@@H](O)[C@H](O)[C@H]6O)[C@@](C)(CO)C5CC[C@]43C)C2C1 (stereo partly drawn)
inactive: max response (CRL-7250) -4.26% | max response (HEK293) 1.87% | outcome (HaCat [1]) | max response (KB-3-1) -16.3% | outcome (NIH3T3 [2]) | outcome (HACAT [3]) inactive [at 9.27 µM] | outcome (NIH3T3 [4]) inactive [at 9.27 µM] | activity change, negative = cytotoxicity (C33A) -10.3% [at 6.55 µM] | activity change, negative = cytotoxicity (CAOV3) 19.8% [at 6.55 µM] | activity change, negative = cytotoxicity (CASKI) -13.7% [at 6.55 µM] | activity change, negative = cytotoxicity (Es-2) -1.31% [at 6.55 µM] | activity change, negative = cytotoxicity (HeLa) -7.43% [at 6.55 µM] | activity change, negative = cytotoxicity (Hek293T) -0.0375% [at 6.55 µM] | activity change, negative = cytotoxicity (JEG-3) -4.92% [at 6.55 µM]

Cc1onc(-c2ccccc2Cl)c1C(=O)N(C)c1ccc(Cl)cc1
inactive: outcome (CRL-7250) | max response (HEK293) -12.8% | outcome (HaCat [1]) | max response (KB-3-1) 4.59% | outcome (NIH3T3 [2]) | outcome (HACAT [3]) | outcome (NIH3T3 [4]) | Potency (C33A) | Potency (CAOV3) | outcome (CASKI) | Potency (Es-2) | Potency (HeLa) | Potency (Hek293T) | Potency (JEG-3)

CC(C)CC(NC(=O)OCc1ccccc1)C(=O)NC(CC(C)C)C(=O)NC(CCC(=O)O)C(=O)Nc1ccc2ccccc2c1 (stereo not drawn) (Cbz-Leu-Leu-Glu-βNA; configuration not given here)
inactive: max response (CRL-7250) -12.3% | max response (HEK293) -0.688% | outcome (HaCat [1]) | outcome (KB-3-1) | outcome (NIH3T3 [2]) | outcome (HACAT [3]) | outcome (NIH3T3 [4]) | Potency (C33A) | Potency (CAOV3) | outcome (CASKI) | Potency (Es-2) | Potency (HeLa) | Potency (Hek293T) | Potency (JEG-3)

O=C(O)Cn1nnc(-c2ccc(CN(CCCCOc3ccc(CN4CCCC4)cc3)CCc3ccccc3)cc2)n1
inactive: outcome (CRL-7250) | max response (HEK293) -0.898% | outcome (HaCat [1]) | max response (KB-3-1) 9.81% | outcome (NIH3T3 [2]) | outcome (HACAT [3]) | outcome (NIH3T3 [4]) | Potency (C33A) | Potency (CAOV3) | outcome (CASKI) | Potency (Es-2) | Potency (HeLa) | Potency (Hek293T) | Potency (JEG-3)

CC(C)Oc1ccc(-c2nc(-c3cccc4c3CCC4NCCC(=O)O)no2)cc1C#N (stereo not drawn)
inactive: max response (CRL-7250) 0.795% | max response (HEK293) -10.1% | outcome (HaCat [1]) | max response (KB-3-1) 8.29% | outcome (NIH3T3 [2]) | outcome (HACAT [3]) | outcome (NIH3T3 [4]) | Potency (C33A) | Potency (CAOV3) | outcome (CASKI) | Potency (Es-2) | Potency (HeLa) | Potency (Hek293T) | Potency (JEG-3)

COc1cc(/C=C/C(=O)O[C@H]2[C@@H]3C=CO[C@@H](O[C@@H]4O[C@H](CO)[C@@H](O)[C@H](O)[C@H]4O)[C@@H]3[C@@]3(CO)O[C@@H]23)ccc1O
inactive: outcome (CRL-7250) | max response (HEK293) 1.49% | outcome (HaCat [1]) | outcome (KB-3-1) | outcome (NIH3T3 [2]) | outcome (HACAT [3]) inactive [at 17.4 µM] | outcome (NIH3T3 [4]) inactive [at 17.4 µM] | Potency (C33A) | Potency (CAOV3) | outcome (CASKI) | Potency (Es-2) | Potency (HeLa) | Potency (Hek293T) | Potency (JEG-3)

Cc1sc(C)c(C(=O)NC2(c3ccc(C(=O)O)cc3)CC2)c1Cc1ccc(C(F)(F)F)cc1
inactive: max response (CRL-7250) -2.74% | max response (HEK293) -5.46% | outcome (HaCat [1]) | max response (KB-3-1) 8.32% | outcome (NIH3T3 [2]) | outcome (HACAT [3]) | outcome (NIH3T3 [4]) | Potency (C33A) | Potency (CAOV3) | outcome (CASKI) | Potency (Es-2) | Potency (HeLa) | Potency (Hek293T) | Potency (JEG-3)
